The source made the active and inactive calls. No rule for the calls is given here. Bounds are passed on as bounds.

A short description of the experiment: Biochemical counterscreen for C difficile toxins, absence of UDPG, inhibitor dose response (AID 720650). Conditions: series mostly up to 19.5 µM. A general note: The purpose of a counterscreen is to sort out artefacts and off-target activity.
Consider `COc1ccc2nc(NNC(=O)C3COc4ccccc4O3)sc2c1` (configuration not stated), for which the AC50 (commonly the midpoint of the concentration-response curve, whichever way the signal moves) was < 160 nM (active).

With `Cc1cc(C)nc(SCC(=O)c2ccc(O)c(O)c2)n1`, the AC50 result was “inactive”.

On to `CN(C)c1ccc(C(=S)N2CCN(C(=S)Nc3ccc(Cl)cc3)CC2)cc1`, for which the AC50 entry was “inactive”.

As for `Oc1ccc(/C=N/Nc2ncnc3nc[nH]c23)cc1`, the AC50 entry was “inactive”.

As to `O=C(C[C@H]1CC[C@H]2[C@@H](COC[C@H](O)CN2C(=O)Nc2ccc(Cl)c(Cl)c2)O1)NCc1ccncc1`, the AC50 entry was “inactive”.

Regarding `COc1ccc(C(NC(C)=O)c2cc(Cl)c3cccnc3c2O)cc1` (configuration not stated), the AC50 result was “inactive”.

With `O=C(NNc1nc2c(F)cccc2s1)C1COc2ccccc2O1` (configuration not stated), the AC50 was 340 nM (active).

In the case of `O=c1c2ccccc2oc2ccc(NCCCN3CCOCC3)cc12`, the AC50 result is “inactive”.

Take `C[C@H](CO)N1C[C@H](C)[C@H](CN(C)Cc2ccc(Oc3ccccc3)cc2)Oc2cc(-c3ccncc3)ccc2S1(=O)=O`: the AC50 result was “inactive”.

For `CC1=C(C(=O)OCC2CCCO2)C(c2coc3ccccc3c2=O)C2=C(CCCC2=O)N1` (configuration not stated), the AC50 result was “inactive”.

`COc1ccc(C(=O)Nc2c(-c3cccs3)c(=O)c3ccccc3n2C)cc1`: the AC50 result is “inactive”.

For `O=S(=O)(Oc1ccccc1-c1ccccc1)c1ccccc1`, the AC50 entry was “inactive”.

As for `Cc1ccccc1COc1ccc2oc(C)c(C(=O)O)c2c1`, the AC50 entry was “inactive”.

Consider `COc1cccc(-n2c(SCC(=O)N3CCOCC3)nnc2-c2c[nH]c3ccccc23)c1`, for which the AC50 result was “inactive”.

`CCN(C(=O)COC(=O)c1cccnc1SC)C1CCCCC1`: the AC50 result is “inactive”.

For `O=C1Nc2ccccc2C1c1ncc(C(F)(F)F)cc1Cl` (configuration not stated), the AC50 result is “inactive”.

Regarding `O=C(CN1C(=O)CCC1=O)NNc1ccc2ccccc2c1`, the AC50 is < 160 nM (active).

Values taken from PubChem BioAssay AID720650 (Broad Institute, 2013).
